We go through 40 compounds from PubChem BioAssay (NCATS).

Results filed as inconclusive are left out. Calls of active or inactive are those of the source. The call rests on the fitted dose curve; in most records, active means well fitted inhibition curve with a large enough effect; inconclusive means small, poorly fitted or top-dose-only effect; inactive means no such curve, though single readings can be large or run the other way.
Potency means the concentration at half of the fitted maximal effect.

A short description of this assay: qHTS Screen of the MIPE 4.0 Collection Against Ewings Sarcoma (TC71) (AID 1259253). Further: nearly all actives have a fitted effect of over 40% in size. To be noted: TC71 Ewing sarcoma viability, CellTiter-Glo, 48 h; series mostly up to 45.8 µM. From the text:
There is a large unmet medical need for treatments for Ewing sarcoma, a pediatric sarcoma. We sought to identify compounds that inhibited Ewing sarcoma cells in vitro with the goal to then test promising drugs in two drug combinations in vitro to look for synergistic drug combinations. Promising combinations would then proceed to additional validation, including in vivo testing.
Using the NCATS developed oncology compound library called the Mechanism of Interrogation Plate (MIPE), four Ewing sarcoma cell lines were evaluated (TC32, TC71, RDES, EW8). Compounds, in a 12-point titration series, were incubated with cells for 48 hours and the read out was cell viability (CellTiter-Glo from Promega). These initial experiments were used to select appropriate concentrations of each single agent for subsequent two-drug matrix combinations such that the concentrations in the matrices would span both activity and non-activity.
Cells, in the log phase of growth, were seeded in 5 uL of RPMI plus 5% FBS, […] L-glutamine, 100 U/ml penicillin and 100 ug/ml streptomycin into 1536-well solid-bottom white tissue culture treated Greiner Bio One Plates (789173-F) using a MultiDrop Combi (Thermofisher Scientific) dispenser and a small sterile cassette. One column was media alone to be used as a :"no cells" control. The plates were then covered with sterilized stainless steel gasketed lids from Kalypsys. After allowing cells to attach for 4 hours, 23 nL of test compound or control (negative control DMSO and positive control 9.2 uM Bortezomib-final) were added from a 1536-well polypropylene compound source plate to each well using a 1536 head pin tool from Kalypsys. Cells were then incubated for 48 hours at 37C, 95% relative humidity and 5% CO2. After 48 hours, plates were removed from the incubator and 3 uL of CellTiter-Glo (Promega) was added using an Aurora Flying Reagent Dispenser Bioraptor. Plates were incubated at room temperature for 10 minutes prior to reading the luminescence on the Viewlux (PerkinElmer). The relative luciferase units are used to calculate the percent activity using the activity of DMSO in the cells and no cells columns for normalization of no inhibition and full inhibition respectively.
(qHTS replaces the single test concentration by a dilution series.)
For `Nc1nc(N)c(N=O)c(OCC2CCCCC2)n1`, the Potency is 16.6 µM (active).

Turning to `COc1cc(Nc2c(C#N)cnc3cc(OCCCN4CCN(C)CC4)c(OC)cc23)c(Cl)cc1Cl`, the Potency was 18.7 µM (active).

Consider `CC(C)[N+]1(C)[C@@H]2CC[C@H]1CC(OC(=O)C(CO)c1ccccc1)C2` (stereo not given in full), for which the Potency result is “inactive”.

Take `CCN(CC)CCOc1ccc(Nc2ncc3cc(-c4c(Cl)cccc4Cl)c(=O)n(C)c3n2)cc1`: the Potency is 3.32 µM (active).

Consider `CCN(CC)C(=S)SSC(=S)N(CC)CC`, for which the Potency was 0.0132 µM (active).

Consider `Nc1ncn([C@H]2C[C@H](O)[C@@H](CO)O2)c(=O)n1`, for which the Potency is 2.35 µM (active).

In the case of `COC(=O)C1=C(C)NC(C)=C(C(=O)OCCCN2CCC(c3ccccc3)(c3ccccc3)CC2)C1c1cccc([N+](=O)[O-])c1` (stereo not given), the Potency was 20.9 µM (active).

As for `NCCCCNCCCN`, the Potency result is “inactive”.

With `CCCCc1ccc2nc(NC(=O)OC)[nH]c2c1`, the Potency is 0.0187 µM (active).

As for `O=P(O)(O)C(O)(Cn1ccnc1)P(=O)(O)O`, the Potency result was “inactive”.

With `NS(=O)(=O)c1cc(C(=O)O)c(NCc2ccco2)cc1Cl`, the Potency entry is “inactive”.

In the case of `c1cnc2cc3c(cc2n1)C1CNCC3C1`, the Potency entry was “inactive”.

For the compound `COc1cc2c(cc1OC)C1CC(=O)C(CC(C)C)CN1CC2` (stereo not given), the Potency entry was “inactive”.

Turning to `Cc1cccc(-c2[nH]ncc2-c2ccc3ncccc3n2)n1`, the Potency result is “inactive”.

As to `C[C@]12CCC(=O)C=C1CC[C@@H]1[C@H]2[C@@H](O)C[C@@]2(C)[C@H]1CC[C@]2(O)C(=O)CO`, the Potency entry was “inactive”.

As to `O=c1oc2cc(O)ccc2s1`, the Potency is 18.7 µM (active).

With `C[Se]CCC(N)C(=O)O` (stereo not given), the Potency result is “inactive”.

Take `CCCOc1ccc2nc(NC(=O)OC)[nH]c2c1`: the Potency is 0.0093 µM (active).

Regarding `CC[C@]1(O)C[C@H]2CN(CCc3c([nH]c4ccccc34)[C@@](C(=O)OC)(c3cc4c(cc3OC)N(C=O)[C@H]3[C@@](O)(C(=O)OC)[C@H](OC(C)=O)[C@]5(CC)C=CCN6CC[C@]43[C@@H]65)C2)C1`, the Potency is 0.0033 µM (active).

For `COc1ccc2cc([C@H](C)C(=O)O)ccc2c1`, the Potency result was “inactive”.

As to `CC(=O)Nc1ccc(O)cc1`, the Potency result is “inactive”.

`CN(C)C(=O)[C@H](O)[C@H](Cc1ccccc1)NC(=O)c1cc2cc(Cl)ccc2[nH]1`: the Potency was 16.6 µM (active).

In the case of `C[C@H](Cc1ccc(O)c(O)c1)[C@@H](C)Cc1ccc(O)c(O)c1`, the Potency is 13.2 µM (active).

For the compound `Nc1nc(Cl)nc2c1ncn2[C@H]1C[C@H](O)[C@@H](CO)O1`, the Potency is 0.372 µM (active).

In the case of `CC1(C)C(=O)N(CCN2CCC(C(=O)c3ccc(F)cc3)CC2)c2ccccc21`, the Potency entry is “inactive”.

As to `O=c1cc(N2CCOCC2)oc2c(-c3ccccc3)cccc12`, the Potency was 18.7 µM (active).

On to `Cn1c(NCCN(CCO)CCCc2ccc([N+](=O)[O-])cc2)cc(=O)n(C)c1=O`, for which the Potency was 18.7 µM (active).

On to `CC(C)c1ccc2c(c1)c(SC(C)(C)C)c(CC(C)(C)C(=O)O)n2Cc1ccc(Cl)cc1`, for which the Potency is 20.9 µM (active).

With `Cc1cc2cc3c(C)cc(=O)oc3c(C)c2o1`, the Potency is 11.8 µM (active).

Consider `CCOC(=O)C1=C[C@@H](OC(CC)CC)[C@H](NC(C)=O)[C@@H](N)C1`, for which the Potency entry was “inactive”.

`COc1cc(OC)c(C(=O)CCCN2CCCC2)c(OC)c1`: the Potency entry was “inactive”.

In the case of `Cc1cc(Cl)ccc1OCCCC(=O)NO`, the Potency is 9.35 µM (active).

As for `O=c1ccc2ccc(O)c(O)c2o1`, the Potency is 14.8 µM (active).

Consider `CN(c1nccc(=O)[nH]1)C1CCN(c2nc3ccccc3n2Cc2ccc(F)cc2)CC1`, for which the Potency was 18.7 µM (active).

For `CCCCCCCCCCCCCCCCCCCCCCO`, the Potency result is “inactive”.

On to `c1ccc2[nH]c(-c3cscn3)nc2c1`, for which the Potency result was “inactive”.

For the compound `CCCS(=O)c1ccc2nc(NC(=O)OC)[nH]c2c1` (stereo not given), the Potency is 23.5 µM (active).

Turning to `S=c1nc[nH]c2nc[nH]c12`, the Potency is 1.87 µM (active).

Regarding `CN(C)c1ccc(O)c2c1C[C@H]1C[C@H]3[C@H](N(C)C)C(=O)C(C(N)=O)=C(O)[C@@]3(O)C(=O)C1=C2O`, the Potency is 4.69 µM (active).

Take `NNc1nncc2ccccc12`: the Potency entry was “inactive”.
